GPR151 ag = activators of human GPR151. Q8TDV0. PathHunter beta-arrestin GPR151 cells, luminescence. activation, % at 11.2 µM. 650,000 compounds, 1% hits; in the data active = activation above about 4.9%;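 note: 0% = median of compound wells and 100% = cells with positive control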
FBW7 activator = activators of human E3 ligase FBW7; Q969H0; AlphaScreen FBW7–phospho-cyclin E peptide binding, activator screen; normalized activity (activation), % at 26.1 µM; 650,000 compounds, 0.13% hits; in the data active = normalized activity above about 1.9%;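 note: purified mutant Fbw7 with reduced substrate affinity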
Target sequence (Q969H0 whole entry, looked up): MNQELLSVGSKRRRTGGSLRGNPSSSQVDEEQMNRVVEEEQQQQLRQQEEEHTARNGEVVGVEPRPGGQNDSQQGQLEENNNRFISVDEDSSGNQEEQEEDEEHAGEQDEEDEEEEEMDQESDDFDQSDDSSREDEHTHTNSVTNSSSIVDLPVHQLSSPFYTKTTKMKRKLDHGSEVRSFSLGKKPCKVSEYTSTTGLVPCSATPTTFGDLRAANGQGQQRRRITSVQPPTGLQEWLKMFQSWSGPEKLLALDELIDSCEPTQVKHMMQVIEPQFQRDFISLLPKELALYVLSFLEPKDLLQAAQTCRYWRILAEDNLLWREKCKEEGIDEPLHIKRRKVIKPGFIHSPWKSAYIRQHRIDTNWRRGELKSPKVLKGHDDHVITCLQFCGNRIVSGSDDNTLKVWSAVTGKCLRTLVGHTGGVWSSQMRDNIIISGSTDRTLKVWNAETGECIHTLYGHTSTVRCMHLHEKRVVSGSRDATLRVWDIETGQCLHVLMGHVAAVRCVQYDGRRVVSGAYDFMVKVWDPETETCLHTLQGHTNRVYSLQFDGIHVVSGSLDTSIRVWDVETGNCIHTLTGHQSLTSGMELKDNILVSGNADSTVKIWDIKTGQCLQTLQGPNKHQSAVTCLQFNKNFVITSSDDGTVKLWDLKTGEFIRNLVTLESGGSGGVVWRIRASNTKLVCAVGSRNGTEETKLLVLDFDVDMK
MITF inh = inhibitors of human MITF; AlphaScreen MITF homodimerization, bead proximity signal; inhibition, % at 2.6 µM; 650,000 compounds, 0.91% hits; AID 1259374; in the data active = inhibition above about 50%;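 note: 0% = vehicle wells with protein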
TEAD-YAP inh = TEAD-YAP interaction inhibition | HEK-TIYL cells, TEAD-Gal4/YAP UAS-luciferase luminescence | inhibition, % at 9.12 µM | 640,000 compounds, 1.4% hits; in the data active = inhibition above about 32%;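 note: 0% = median of test compound wells and 100% = reference inhibitor wells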
Numbers without * were called inactive. Rows were chosen to be rich in hits. Some 3.5% of all compounds tested hit in one or more screens of this group.

SMILES	GPR151 ag	FBW7 activator	MITF inh	TEAD-YAP inh
COc1ccc(-c2csc(NC(=O)c3ccccc3NS(=O)(=O)c3ccc(C)cc3)n2)cc1	0.7	0.0	-5.1	37.7*
Cc1ccc(-c2cc(C(=O)N3CCOCC3)no2)cc1	-2.9	0.5	2.9	43.4*
O=C(COc1ccc(Br)cc1)NCCc1c[nH]c2ccccc12	0.8	-0.4	-0.8	-0.1
COc1ccc2cc(Br)ccc2c1CC(=O)Nc1cc(C)on1	0.5	-0.3	-15.2	0.9
COc1ccc2[nH]c(=O)c(=O)[nH]c2c1	1.0	0.0	34.9	11.8
O=C1OC(Nc2nc3ccccc3s2)c2ccccc21 (stereo not given)	-0.6	2.0*	10.2	-4.3
CCOc1cccc(C2C(C(=O)OCCSCC)=C(C)NC3=C2C(=O)C(C(=O)OC)C(C)C3)c1 (stereo not given)	-0.2	1.9*	14.3	-18.9
CC(=O)Nc1ccc(Nc2nc(Nc3nc4ccccc4n3C)nc3c2ncn3-c2ccccc2)cc1	1.3	-0.1	-1.0	32.2*
COc1ccc(C(=O)CN2CCN(c3ccccc3OC)CC2)cc1	-1.1	-0.1	-7.0	-17.6
Cn1c(=O)c2c(nc(Cl)n2Cc2cccc(C(F)(F)F)c2)n(C)c1=O	0.7	0.5	18.4	36.6*
Oc1ccc(-c2cnn3c(NCc4cccs4)ccnc23)cc1	-1.4	0.0	-28.6	82.4*
COc1cc(NC(=O)c2csc(N3CCN(Cc4ccc5c(c4)OCO5)CC3)n2)cc(OC)c1OC	2.8	0.0	2.7	41.4*
CC1=C(C(=O)O)N2C(=O)[C@@H](NC(=O)[C@H](N)c3ccccc3)[C@H]2SC1	2.7	-0.1	6.0	4.6
COc1cccc2cc(C(=O)Nc3cccc(C)c3)c(=O)oc12	-1.2	0.5	1.6	0.0
O=C1c2ccc(O)c(O)c2C(=O)c2c(O)ccc(O)c21	1.5	0.9	66.2*	2.1
CCOC(=O)c1ccc(NC(=O)CCc2ccccc2)cc1	1.9	0.0	1.1	-0.8
O=S(=O)(NCC1CCCO1)c1ccc(Oc2ccc(S(=O)(=O)NCC3CCCO3)cc2)cc1 (stereo not given)	0.1	0.3	14.9	58.9*
O=C1NC(=S)S/C1=C/c1ccc[nH]1	0.2	-0.1	12.7	48.8*
CC1C(=O)NN=C1C(=O)N/N=C/c1cccs1 (stereo not given)	-2.9	0.0	5.1	31.9*
CCN(CC)Cc1c(C(=O)N/N=C/c2cccc(OC)c2O)nnn1-c1nonc1N	-0.7	-0.4	60.0*	13.8
O=C(NCCc1ccccc1)c1ccccc1Br	-1.1	0.0	5.2	33.7*
Cc1cnc(Nc2ccc(N3CCOCC3)cc2)nc1Nc1ccccc1	0.7	0.0	29.8	63.4*
COC(=O)c1ccc(-c2csc(NC(=O)c3ccccc3NS(=O)(=O)c3ccc(C)cc3)n2)cc1	-0.3	0.0	17.4	8.2
c1ccc2c(Nc3nc(Nc4ccc5c(c4)OCO5)c4ncn(-c5ccsc5)c4n3)nccc2c1	0.7	-0.1	3.8	49.4*
CCOc1ccc(NC(=O)c2cc3cc(Br)cc(OC)c3oc2=O)cc1	-1.5	-0.1	-14.3	-1.1
SMILES	GPR151 ag	FBW7 activator	MITF inh	TEAD-YAP inh
CCN1/C(=C/c2ccc3cc(C)ccc3[n+]2CCO)Sc2ccccc21	0.2	0.1	26.1	58.0*
COc1ccc(CN(C(=O)c2cccs2)C2CCS(=O)(=O)C2)cc1 (stereo not given)	-0.4	0.0	13.8	-0.1
COc1ccccc1NC(=O)Cn1c(=O)n(Cc2ccc(F)cc2)c(=O)c2cccnc21	0.6	-0.1	4.5	16.3
FC(F)(F)c1cccc(-c2cc(Nc3ncccn3)nc(-c3ccncc3)n2)c1	2.6	0.1	9.6	8.0
Cc1nc2ccccn2c1C(=O)NCc1ccccc1Oc1ccccc1	-1.0	1.9*	20.6	3.2
COc1ccccc1C(=O)OCC(=O)c1ccc([N+](=O)[O-])cc1	-0.6	-0.3	6.4	-7.2
CCCNc1ccnc(Nc2ccccc2)n1	1.0	-0.1	13.1	-31.0
CCOc1ccc2nc(NC(=O)C(C)(C)CC)sc2c1	0.1	-0.2	-8.2	40.8*
CC1=CCC(C(=O)O)C(C(=O)Nc2ccc(-c3nc4ccc(C)cc4s3)cc2)C1 (stereo not given)	-3.0	0.0	-11.6	59.1*
CC(C)c1nccn1CC1CCN(C(=O)c2ccccc2Cl)CC1	-0.3	0.0	8.8	33.2*
C[C@H]1C(=O)N2CCN(C(=O)c3cccc4ccccc34)C[C@@H]2C(=O)N1C	1.9	0.1	11.2	-5.0
CC(C)c1ccc2oc(-c3ccc(N)cc3O)nc2c1	-0.9	-0.1	-3.2	86.8*
O=C(CCCCCn1c(SCC(=O)Nc2ccccc2C(F)(F)F)nc2ccsc2c1=O)NCCc1ccccc1	-0.6	0.1	13.9	10.9
COc1ccc(CC(=O)NC(C)C(c2cccs2)N2CCOCC2)cc1OC (stereo not given)	0.2	0.1	10.9	-4.6
O=S(=O)(c1ccc2ccccc2c1)N1CCN(Cc2ccccc2)CC1	2.0	-0.1	20.9	3.9
Cc1ccc(NC(=O)c2ccc([N+](=O)[O-])o2)cc1	-0.8	0.1	-8.0	-27.9
COc1ccc(CC(=O)Nc2cccc(-c3nnc(-c4ccccc4)o3)c2)cc1OC	4.8	-0.1	23.4	52.8*
CC1=C(C(=O)OC2CCCCCC2)C(c2ccccc2[N+](=O)[O-])CC(=O)N1 (stereo not given)	-0.1	0.1	8.9	-1.5
Oc1ccc(CCNc2nc(-c3ccc(N4CCOCC4)nc3)nc3c2ncn3-c2ccsc2)cc1	-0.4	0.2	-10.3	65.0*
CC[n+]1c(/C=C/c2ccc(N(C)C)cc2)sc2ccccc21	-0.4	0.3	18.9	53.8*
COc1ccc(-c2[nH]c(-c3ccc4c(c3)OCO4)nc2-c2ccccc2)cc1	0.5	-0.2	-3.3	1.1
CCN1C(=O)S/C(=C/c2ccc(I)cc2)C1=O	-0.5	-0.1	0.9	1.9
Cc1ccccc1C(=O)Nc1nc(-c2ccc3c(c2)CCN3S(C)(=O)=O)cs1	-1.0	-0.1	-2.2	-17.4
CCc1ccc(S(=O)(=O)N(C(C)=O)c2ccc3oc(C)c(C(=O)OC)c3c2)cc1	0.9	0.0	1.3	48.8*
CCC(C)(C)NC(=O)C1CCN(S(=O)(=O)c2ccc(F)cc2)CC1	0.0	-0.2	0.5	0.0
SMILES	GPR151 ag	FBW7 activator	MITF inh	TEAD-YAP inh
COc1cc(C(=O)/C=C/Nc2ccc(Br)cc2)cc(OC)c1OC	0.3	0.0	-1.8	38.0*
COc1cc(CC2(CCC(=O)NCC(C)Oc3cccnc3)CCC(=O)N2)ccc1F (stereo not given)	0.0	2.1*	16.8	-3.6
O=C(Nc1ccc2nc(-c3ccco3)c(-c3ccco3)nc2c1)N1CCCC1	-0.3	-0.3	94.2*	2.5
CN1CCN(c2ccc([N+](=O)[O-])cc2C(=O)c2ccc(Br)cc2)CC1	-0.2	0.0	8.6	52.2*
Cc1nc(NCc2c(F)cccc2F)sc1-c1ccn(CCO)n1	-0.3	0.0	-3.0	-8.3
CCn1c(SCC(=O)Nc2ccc([N+](=O)[O-])cc2)nnc1-c1ccc(O)cc1	0.2	0.5	4.3	49.8*
O=C(CCCn1c(=S)[nH]c2ccc(Br)cc2c1=O)N1CCc2ccccc2C1	-0.5	0.3	12.2	8.9
O=C(N/C(=C/c1ccc(-c2cccc([N+](=O)[O-])c2)o1)C(=O)N1CCOCC1)c1ccccc1	-1.5	0.1	17.1	4.0
CSc1cccc(NC(=O)C2C3C=CC4(O3)C2C(=O)N(CCCN2CCCCC2)C4C(=O)NC2CCCCC2)c1 (stereo not given)	-0.9	0.2	12.0	3.1
CCOc1ccc(-c2c[n+]3c(n2Cc2ccccc2)SCCC3)cc1	0.3	0.0	4.8	66.8*

High-throughput results (PubChem BioAssay)
